# Measurements reported in the supplement of paper PMC6555819.
# Assays:
# Test in all cases: PBM binding z-score (relative to random genomic background probes); higher = stronger binding; sequences stand for … in GC…GCGATTGACAGCGTAGAATGAAGG
# [1] = system: FXR:RXRa (NR concentration 270 nM, RXRa partner concentration 90 nM)
# Procedure, shortened: (§1)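 Each nuclear receptor dimer, without ligand, was incubated for 1 h on custom Agilent 4×180K protein-binding microarrays. Binding was detected with antibodies against each partner (one per run), and scanned fluorescence was regression-normalized. The binding z-scores are referenced to random human genomic background probes.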
# [2] = system: LXRa:RXRa (NR concentration 270 nM, RXRa partner concentration 90 nM)
# Procedure, shortened: as §1
# [3] = system: LXRa homodimer (NR concentration 270 nM)
# Procedure, shortened: as §1
# [4] = system: LXRb:RXRa (NR concentration 270 nM, RXRa partner concentration 90 nM)
# Procedure, shortened: as §1
# [5] = system: LXRb homodimer (NR concentration 270 nM)
# Procedure, shortened: as §1
# [6] = system: PPARa:RXRa (NR concentration 270 nM, RXRa partner concentration 90 nM)
# Procedure, shortened: as §1
# [7] = system: PPARg:RXRa (NR concentration 180 nM, RXRa partner concentration 90 nM)
# Procedure, shortened: as §1
# [8] = system: PPARg:RXRa 270nM:90nM, anti-RXR (NR concentration 270 nM, RXRa partner concentration 90 nM)
# Procedure, shortened: as §1
# [9] = system: PPARg:RXRa 30nM:10nM, anti-RXR (NR concentration 30 nM, RXRa partner concentration 10 nM)
# Procedure, shortened: as §1
# [10] = system: PPARg:RXRa 90nM:30nM, anti-RXR (NR concentration 90 nM, RXRa partner concentration 30 nM)
# Procedure, shortened: as §1
# [11] = system: PPARg:RXRa DBDmut IVT, anti-RXR (DBD mutation: RXRa K156A/R161A, NR concentration 270 nM, RXRa partner concentration 90 nM)
# Procedure, shortened: as §1
# [12] = system: PPARg:RXRa IVT, anti-PPARg (NR concentration 270 nM, RXRa partner concentration 90 nM)
# Procedure, shortened: as §1
# [13] = system: PPARg DBDmut:RXRa IVT, anti-PPARg (DBD mutation: PPARg1 K132A/R137A, NR concentration 270 nM, RXRa partner concentration 90 nM)
# Procedure, shortened: as §1
# [14] = system: PPARg DBDmut IVT, anti-PPARg (DBD mutation: PPARg1 K132A/R137A, NR concentration 270 nM)
# Procedure, shortened: as §1
# [15] = system: PPARg homodimer (NR concentration 180 nM)
# Procedure, shortened: as §1
# [16] = system: PXR:RXRa (NR concentration 270 nM, RXRa partner concentration 90 nM)
# Procedure, shortened: as §1
# [17] = system: PXR homodimer (NR concentration 270 nM)
# Procedure, shortened: as §1
# [18] = system: RARa:RXR (NR concentration 270 nM, RXRa partner concentration 90 nM)
# Procedure, shortened: as §1
# [19] = system: RARa homodimer (NR concentration 270 nM)
# Procedure, shortened: as §1
# [20] = system: RARb:RXRa (NR concentration 270 nM, RXRa partner concentration 90 nM)
# Procedure, shortened: as §1
Sequence,PBM binding z-score [1],PBM binding z-score [2],PBM binding z-score [3],PBM binding z-score [4],PBM binding z-score [5],PBM binding z-score [6],PBM binding z-score [7],PBM binding z-score [8],PBM binding z-score [9],PBM binding z-score [10],PBM binding z-score [11],PBM binding z-score [12],PBM binding z-score [13],PBM binding z-score [14],PBM binding z-score [15],PBM binding z-score [16],PBM binding z-score [17],PBM binding z-score [18],PBM binding z-score [19],PBM binding z-score [20]
ACCATTAGTTGACTTAGGGCAACCGATACGACGC,0.502,0.629,0.679,0.464,0.693,0.273,1.06,0.133,0.182,0.582,0.771,0.653,0.856,-0.189,0.706,0.147,0.618,0.916,0.526,0.973
CCTTACGGGTCACTCGAGGTTATAGCATCGGAGT,5.2,7.76,3.19,5.72,-0.178,5.01,4.03,4.33,1.41,3.01,2.22,3.7,0.422,0.0524,1.69,5.71,0.375,3.69,0.443,3.91
CGAACGAGGGCATGAGATGATAGCAAATGCCGAT,0.416,0.173,0.0308,-0.0144,-0.705,1.22,1.5,0.73,0.325,0.278,2.91,1.69,0.746,-0.282,0.685,0.00253,-0.206,0.422,0.183,1.79
TCTTGTAGATCTATAGAGGTTAAGAAAGTGCGCT,0.449,3.17,0.171,1.78,-0.194,1.81,0.274,1.62,2.58,2.23,1.2,0.683,0.144,0.174,0.213,2.66,-0.0488,1.63,0.178,0.906
TCGAGTAGGTTAGTCGGGACATTCAGCCAACATA,2.7e-05,0.0232,-0.222,-0.141,-1.03,0.291,0.156,0.639,0.983,0.955,1.85,1.48,-0.367,-1.31,-0.431,-0.161,-0.242,0.166,-0.452,0.165
TCATATAGGTAAAAGGGGAAAGTCGGTGTGGTAA,1.2,0.984,0.33,1.32,0.445,3.75,6.27,6.98,6.37,7.9,4.82,3.69,1.31,1.21,1.73,0.624,0.862,1.17,2.27,0.958
CGAACTAGGTCAAGGACAATGAATCTCCGCACGC,3.47,2.4,0.0804,1.37,-0.174,4.72,7.83,6.69,4.46,6.15,8.3,8.44,2.51,1.02,2.03,1.31,0.478,1.99,-0.186,3.99
CGTCAGAGTTCAAGGTAACGTAACAGAAAGCAGC,5.49,5.11,1.85,3.2,0.38,4.54,2.92,3.58,0.864,2.39,0.546,0.936,-0.0239,0.226,2.34,4.5,2.86,3.31,0.785,4.36
CCGTCTGGGGCAAAGGTTACCATACTCAGTACGA,1.5,1.57,-0.23,2.15,-0.982,4.92,10.4,8.97,9.6,10.6,3.2,5.43,-0.238,-0.231,1.64,2.45,-0.428,4.24,-0.0466,2.5
CAAACTAGGTCACGTAAGGTCAAAGTCGAATGAC,6.98,8.26,7.28,7.56,2.27,6.49,10.1,8.07,6.4,8.05,8.55,9.19,2.78,1.76,2.46,6.83,2.57,6.43,1.84,5.38
CAAACTAGGTCAAGACGTCAAAGTCCGCTTCCCG,3.84,2.6,0.426,1.79,0.329,4.81,7.43,6.72,4.47,6.25,7.92,8.15,1.87,1.07,1.86,1.24,-0.0732,2.5,0.685,3.97
CGTCCCAGGTCAAGGTCAGTGAAAGAGACTCGAA,6.02,4.67,1.45,3.68,0.553,5,4.32,4.51,1.14,3.02,2.24,3.62,0.134,-0.571,3.49,4.05,1.33,4.43,2.12,5.02
ATCGAAAGGTCGTGAGGTTAGTATACAGAAAGGC,5.61,4.18,0.638,3.63,0.777,5.04,3.95,4.19,1.92,3.08,0.453,2.21,1.19,1.52,2.32,3.74,0.823,4.8,1.16,3.99
CAGCCTAAGTCAGGGCCAGTATAGGAGGAACGTT,-0.194,-0.51,-0.309,-0.69,-1.28,-0.483,0.0918,-0.709,-0.0751,-0.475,-0.358,-0.577,-1.05,-1.43,-0.193,-0.653,-0.125,-0.178,-0.484,-0.134
GGAACGAGGGCAAGTTGATAGCTGAGTTTGATGG,0.775,0.137,-0.459,0.185,-0.455,1.59,0.992,1.03,0.138,0.467,3.45,2.67,0.246,-0.342,0.0769,0.535,0.363,0.267,-0.269,2.57
GCTAGCAGGCCATTTCGGTCACTCAATGACGGGC,-0.325,-0.482,-0.0904,-0.799,-0.792,-0.343,0.224,-0.461,-0.633,-0.697,0.656,0.325,-0.625,-0.867,-0.364,-0.577,-0.577,-0.28,-1.42,1.07
ATCGAAAGGTCGACGAGGTGAGCATACACCGTTT,4.55,3.16,0.0611,2.6,0.486,4.14,2.93,3.33,0.968,2.23,0.211,2.48,1.06,0.825,1.88,2.91,0.446,3.9,0.74,3.9
GCTGCTAGGTCAACTGTTGGTCAGCTAAAGCTCG,3.97,2.97,0.182,2.03,0.134,3.61,2.63,3.07,0.511,2.23,5.26,4.32,0.227,-0.586,1.68,1.48,-0.906,2.9,-0.53,4.42
TCTATTAGTTGAAGCGCAACCGACGAGTCCGTTT,0.428,0.488,-0.0421,0.375,0.082,0.55,-0.192,1.85,3.58,2.67,2.22,0.202,0.484,1.23,0.5,0.326,0.219,0.126,0.262,0.271
AACTCTAGGTAAAGTTCAGTGAAAGATCGATAGA,0.741,1.51,1.46,1.06,0.134,2.44,3.7,4.77,2.77,4.53,2.44,2.21,0.224,0.266,0.953,1.71,1.53,1.14,0.544,2.73
CGAACTAGGTCATCCTGGACAGTGAATACATTGA,4.25,2.46,0.715,2.21,0.266,4.76,7.88,6.36,3.97,5.92,8.23,8.04,1.58,0.831,1.83,1.3,-0.0548,2.02,0.627,3.58
ACTAGCAGGACAAGGGTCACTCAAGATTAGTCCG,2.6,3.07,0.432,2.76,0.105,4.3,6.63,6.93,5.71,7.29,0.93,3.2,-0.0211,-0.445,2.71,3.31,0.0433,4.23,0.605,3.47
ATACCAAGGTGATCGTGATGTCGTTGATACTAAC,0.333,0.0372,0.013,0.116,-0.0295,0.0573,0.279,0.281,0.217,0.0356,0.486,0.996,0.919,1.1,0.247,-0.038,0.104,0.057,0.517,0.325
CCGAATAGGTTATGGGGCATTCAGGCAACGGTGA,0.575,0.686,-0.0267,1.02,-0.297,2.16,1.97,3.14,0.896,2.04,1.26,1.71,-0.226,-0.668,0.678,0.141,-0.0555,0.892,0.0562,1.27
GCTAGTTGGTCAGTAAACGGTCACACACCGGTCG,-0.00893,0.121,0.352,-0.139,-0.393,0.395,0.552,-0.0958,-0.311,0.18,0.107,0.661,0.0589,-0.0564,0.967,0.0338,0.06,0.591,0.301,1.76
TCTAGTTGGTCAAAGGTTACACACTCGAAATGCG,2.63,3.13,1.38,3.04,0.929,5.08,9.84,8.86,8.99,9.47,3.09,4.81,1.41,2.3,3.48,3.45,1.04,4.79,2.25,2.88
TGAATGATGTTATAAGATCAGGGAACGTTGCAAA,-0.318,-0.353,-0.0281,-0.083,0.0619,0.0376,0.37,-0.0772,0.598,0.592,-1.12,-0.0889,0.204,0.597,-0.0286,-0.22,-0.193,0.123,0.481,-0.32
ATCTCAAGGTAAAGTTCAGTGAAAGATCGATAGA,1.67,2.17,1.5,1.42,0.854,2.22,1.97,3.4,1.67,2.73,0.17,1.36,1.42,1.27,1.71,2.26,2.1,1.78,1.65,2.97
